High-throughput results (PubChem)
Hits are enriched below; roughly 2.2% of the tested compounds scored in any of these assays.
GRK2 inh: human GRK2 inhibition via aptamer displacement. AID 488847. 330,000 tested, 0.59% active. inhibition of aptamer binding, % at 10 µM. bead flow cytometry, FAM-aptamer displacement from GRK2. P25098;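 active means inhibition of aptamer binding above 40%, roughly 3 SD of noise, on plates passing a quality check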;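 further: median bead fluorescence of bound FAM aptamer so fluorescent compounds give negative values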
ANO1 block: mouse TMEM16A channel inhibition, primary screen. Q8BHY3. HEK293 TMEM16A/YFP iodide influx fluorescence, ionomycin. normalized B-score (activity score, 25-100; higher = stronger inhibition) at 10 µM. 310,000 tested, 1.2% active. AID 588511;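 active means ratio plate-corrected score three or more library SD toward inhibition, starting fluorescence score within five deviations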;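 further: score derived from kinetic fluorescence span divided by baseline fluorescence per well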
TLR9-MyD88 block: blocks human TLR9 binding to MyD88; Q9NR96+Q99836; CHO BLA complementation TLR9-MyD88, CCF4 FRET ratio; inhibition, % at 4.98 µM; 340,000 tested, 0.21% active; AID 504734;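 active means inhibition above the mean over all tested compounds plus 3 SD, cut at about 21% in these data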;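 further: 0% = DMSO only wells and 100% = clavulanate BLA inhibitor control wells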
NOD2 RIPK2 PPI: blocks binding of human NOD2 to RIPK2; O43353; CHO BLA complementation NOD2-RIPK2, CCF4 ratio; inhibition, % at 4.98 µM; 360,000 tested, 0.38% active; AID 624267; in the data active means inhibition above about 21%;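 further: 0% = vehicle only and 100% = reference blocker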
Target sequence (O43353 whole entry, looked up): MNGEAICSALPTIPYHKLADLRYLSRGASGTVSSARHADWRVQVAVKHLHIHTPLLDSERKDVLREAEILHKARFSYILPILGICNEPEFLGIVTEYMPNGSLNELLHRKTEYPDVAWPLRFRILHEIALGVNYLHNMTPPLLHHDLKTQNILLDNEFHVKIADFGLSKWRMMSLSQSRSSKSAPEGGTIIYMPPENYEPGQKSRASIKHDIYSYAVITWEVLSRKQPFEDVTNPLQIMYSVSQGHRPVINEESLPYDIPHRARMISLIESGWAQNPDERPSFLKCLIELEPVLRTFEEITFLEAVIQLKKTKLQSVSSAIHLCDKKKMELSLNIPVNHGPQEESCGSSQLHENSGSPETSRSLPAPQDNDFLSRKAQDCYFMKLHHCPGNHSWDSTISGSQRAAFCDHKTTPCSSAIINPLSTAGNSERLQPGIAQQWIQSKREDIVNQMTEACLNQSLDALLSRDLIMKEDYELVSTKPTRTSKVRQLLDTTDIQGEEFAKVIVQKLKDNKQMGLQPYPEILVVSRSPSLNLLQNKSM
TMEM16A act: activates or potentiates the mouse TMEM16A chloride channel; Q8BHY3; 340,000 tested, 0.3% active; HEK293 TMEM16A/YFP-H148Q/I152L, iodide quench fluorescence; hits give low values; B-score at 10 µM;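 active means fluorescence-ratio B-score plate-corrected deviation score at least 3 library SD below zero, with starting fluorescence score within 5 deviations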;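 further: channel opened by trigger with iodide after compound preincubation; score built on the fluorescence ratio of max minus min over baseline; more negative score means more quench and so TMEM16A activation or potentiation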
TLR4 MyD88 comp: TLR4-MyD88 interaction inhibition in cells | O00206+Q99836 | HeLa CL3-4 TLR4/MyD88 BLA complementation, FRET ratio | inhibition, % at 8.4 µM | 200,000 tested, 0.18% active | AID 861; in the data active means inhibition above about 25%;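 further: 0% = vehicle and 100% = reference inhibitor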
TMEM16A reconf: reconfirmed blocker of mouse TMEM16A calcium-activated chloride channel; shares compounds with ANO1 block; HEK293 TMEM16A/YFP-H148Q, iodide quench fluorescence; ionomycin added to raise cell calcium; inhibition, % at 10 µM; 2,300 tested, 39% active;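 active means mean duplicate percent inhibition, scaled so buffer wells are 0 and the reference blocker 100, over three buffer SD above buffer mean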
HEK293 Ca mobil: alters calcium mobilization in TMEM16A HEK293 cells, counter-screen | shares compounds with ANO1 block | 2,300 tested, 2% active | TMEM16A/YFP HEK293, Fluo4 calcium mobilization | calcium response (% of ionomycin), % at 10 µM;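 active means duplicate-averaged calcium signal over 20% of the ionomycin maximum, relative to buffer baseline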;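 further: each well's signal is peak minus trough fluorescence divided by its pre-addition baseline; 0% = buffer wells and 100% = ionomycin wells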
YFP-HEK293 quench: parental YFP-HEK293 iodide quench counter-screen activity. shares compounds with ANO1 block. ionomycin. YFP ratio F(max-min)/F0 at 10 µM. 2,300 tested, under 10 active;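 active means yellow fluorescent protein signal ratio exceeding the buffer control mean by over 5 SD of those controls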;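 further: ratio is mean of duplicate wells from kinetic YFP trace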
ClC-1 inh: blocks the rat ClC-1 voltage-dependent chloride channel. shares compounds with ANO1 block. CHO ClC-1-YFP, iodide influx fluorescence quench; iodide control reads 0, buffer control 100. ratio percent, % at 10 µM. 2,300 tested, under 10 active. AID 652236;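 active means duplicate-mean ratio percent above the mean of iodide-only control wells, which defines zero, plus 5 of their SD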;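 further: higher percent means stronger block of ClC-1 iodide influx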
The depositor's hits bear a star; i = inactive; / = no result shown.

SMILES	GRK2 inh	ANO1 block	TLR9-MyD88 block	NOD2 RIPK2 PPI	TMEM16A act	TLR4 MyD88 comp	TMEM16A reconf	HEK293 Ca mobil	YFP-HEK293 quench	ClC-1 inh
CCn1cc(C(=O)OCC(=O)OC2CC(C)CCC2C(C)C)c(=O)c2ccc(C)nc21 (centres undefined)	0	25*	-6	11	i	1	i	i	-1.3	-10
CCCCc1ccc(N/C(N)=N/c2nc(C)cc(C)n2)cc1	0	100*	/	-8	-5.6*	/	62%*	43%*	-1	-20
CC(=O)N1CCN(c2ccc(NC(=O)c3ccc4c(c3)OCCO4)cc2Cl)CC1	6	i	7	-4	i	9	/	/	/	/
Cc1ccc(C)c(NC(=O)CN(C)C(=O)c2ccccc2OCc2c(C)noc2C)c1	5	/	-8	-2	i	/	/	/	/	/
COc1ccc(C(=O)N2CCC(n3c(C)nc4cc(F)ccc43)CC2)cc1	1	i	-14	3	i	-9	/	/	/	/
Cc1ccc([C@H]2C(C(=O)O)=CC[C@@H](c3cccc(Cl)c3)N2S(=O)(=O)c2ccc(C)cc2)cc1	/	/	3	-7	/	/	/	/	/	/
CC(=O)c1ccc(NC(=O)c2ccc(CSc3ccccc3)o2)cc1	3	100*	-1	-11	i	7	22%*	i	-0.89	-9
CN1/C(=C\C(=O)COc2ccc3c(c2)OCO3)C(C)(C)c2ccccc21	1	i	-11	-7	i	3	i	i	-0.73	4
COc1ccc(C)cc1NC(=O)C1CCCN(S(=O)(=O)c2cccc3cccnc23)C1 (centres undefined)	0	100*	-7	-10	i	/	i	i	-0.92	-4
COC(=O)c1ccc2c(=O)n(CCCCCC(=O)NCc3ccc4c(c3)OCO4)c(=O)[nH]c2c1	0	i	-2	6	i	-7	/	/	/	/
CCCC(=O)c1ccc(N2CCN(C(=O)c3ccccc3)CC2)c(F)c1	1	25*	4	5	i	-9	i	i	-1.2	-20
COc1ccccc1Cc1c(-c2ccc(C#N)cc2)nc2c3ccccc3ccn12	/	/	/	-4	/	/	/	/	/	/
CC1(C)S[C@@H]2[C@H](NC(=O)[C@H](N)c3ccccc3)C(=O)N2[C@H]1C(=O)OC1OC(=O)c2ccccc21 (some centres undefined)	0	i	-8	-6	i	/	/	/	/	/
OC(c1ccc(F)cc1)c1ncc(-c2ccc3ccccc3c2)[nH]1 (centres undefined)	/	/	/	7	/	/	/	/	/	/
COC(=O)c1ccc(CNC(=O)COC(=O)CC23CC4CC(CC(Br)(C4)C2)C3)cc1	0	25*	3	-9	i	10	i	i	-0.92	-12
NC1=NC[C@H](Cc2ccccc2)N1CCCCC1CCCCC1	0	25*	-6	-4	i	/	38%*	i	-1	-12
COC(=O)c1ccc(-c2cc3onc(-c4ccccc4)c3c(=O)n2C)cc1	3	25*	7	2	i	/	i	i	-1	-4
Cc1ccc(S(=O)(=O)N2[C@H](CC(=O)c3cccs3)OC[C@@H]2C)cc1	/	/	/	-11	/	/	/	/	/	/
COc1cccc2cc(-c3nc(-c4cccs4)cs3)c(=O)oc12	2	i	8	3	i	20	/	/	/	/
CN(C)S(=O)(=O)N1CCC(Oc2cccc(C(=O)NCCC3=CCCCC3)c2)CC1	1	100*	0	2	i	/	22%*	i	-1.2	-20
CC(=O)N1CCN(C(=O)CNC(=O)c2ccc(C)s2)CC1	/	/	4	-3	i	/	/	/	/	/
COc1ccc(Cc2noc(CN3CCN(c4ccc(Cl)cn4)CC3)n2)cc1OC	0	100*	4	-12	i	1	28%*	i	-0.99	6
CC(Sc1nc(NCc2ccccc2)nc(N(C)C)n1)C(=O)Nc1ccccc1 (centres undefined)	4	100*	4	-12	i	1	i	i	-1.4	-12
C[C@@H]1CC=C[C@H]2[C@H]1C(=O)N(Cc1ccccc1)[C@H]2c1ccoc1	/	i	4	2	i	/	/	/	/	/
COc1ccc2cc3cc(C(=O)Nc4ccc5c(c4)OCO5)oc3nc2c1	1	100*	-2	-10	i	-3	i	i	-0.93	-16
SMILES	GRK2 inh	ANO1 block	TLR9-MyD88 block	NOD2 RIPK2 PPI	TMEM16A act	TLR4 MyD88 comp	TMEM16A reconf	HEK293 Ca mobil	YFP-HEK293 quench	ClC-1 inh
O=S(=O)(NCC[C@@H]1CC[C@H](NS(=O)(=O)c2cccc(F)c2)[C@@H](CO)O1)c1cccc(F)c1	/	/	/	9	/	/	/	/	/	/
COc1ccc(NC(=O)C2CCCN(S(=O)(=O)c3cccc4cccnc34)C2)c(OC)c1 (centres undefined)	2	i	-49	-9	i	6	/	/	/	/
COc1cccc(C(=O)Nc2ccc(Cl)c(C(F)(F)F)c2)c1	1	25*	-5	-2	i	4	18%*	i	-0.98	-14
Cc1ccc(S(=O)(=O)N(C)c2ccc3ccccc3c2)cc1	0	100*	-3	9	i	-1	i	i	-0.91	-10
CCN(CC)c1ccc(Nc2nc(N3CCOCC3)c3ccccc3n2)cc1	0	100*	-2	-4	i	-15	i	i	-1.2	-18
CC(C)C[C@H]1CNC(=O)C(=O)N1C[C@H](C)NC(=O)Cc1ccccc1	2	i	-5	9	i	/	/	/	/	/
COC(=O)c1ccccc1NC(=O)NN1CCN(C)CC1	0	i	-6	-1	i	/	/	/	/	/
COc1ccc(CCNC(=O)c2cc(S(=O)(=O)N3CCOCC3)ccc2F)cc1	3	/	6	1	i	/	/	/	/	/
COCCN1C(=O)N[C@H](c2cccc(C(F)(F)F)c2)C(C(=O)OC)=C1C	/	i	/	/	/	-2	/	/	/	/
Cn1cccc1/C=C1/SC(=S)N(CC(=O)O)C1=O	4	i	-8	1	i	-9	i	i	-0.69	-8
CCCC(=O)c1ccc(N2CCN(C(=O)c3ccccc3Br)CC2)c(F)c1	1	100*	1	2	i	2	20%*	i	-0.88	-4
NC(=O)CSc1nnc(NC(=O)c2cccc(S(=O)(=O)N3CCCCC3)c2)s1	4	i	2	6	i	-10	/	/	/	/
Cc1ccc(OCc2ccc(C(=O)N3CCCC3)o2)cc1C	0	25*	-6	4	i	/	i	i	-1.2	-14
